GALR2 ag: agonists of human galanin receptor 2 (GALR2); O43603; AID 803; activation, % (test concentration not listed); GALR2-expressing cells, agonist activation read-out; actives 0.48% (n = 140,000); in the data active means activation above about 5%, passing the limit was not always enough;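 further: 0% = vehicle buffer wells and 100% = reference agonist at full effect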
S1P2 antag: S1P2 (human) receptor antagonism; actives 0.21% (n = 97,000); cell-based S1P2 antagonist assay, inhibition at 5 uM; inhibition, % at 5 µM; O95136; in the data active means inhibition above about 45%;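 further: CRE beta-lactamase reporter cells expressing human S1P2 stimulated with S1P; 0% = agonist at EC80 alone and 100% = agonist plus reference antagonist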
GALR2 antag: antagonists of human galanin receptor 2 (GALR2); O43603; GALR2-expressing cells, antagonist mode; inhibition, % at 4 µM; actives 0.39% (n = 140,000); in the data active means inhibition above about 27%;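 further: cells stimulated with galanin 1-16 at roughly its EC80; 0% = agonist challenge control and 100% = basal control without agonist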
PLAP act: activators of human placental alkaline phosphatase | P05187 | actives 1.2% (n = 96,000) | activation fold at 20 µM | purified PLAP enzyme, luminescent substrate read-out; active compounds read high; in the data active means activation fold above about 2
Target sequence (P05187 whole entry, looked up): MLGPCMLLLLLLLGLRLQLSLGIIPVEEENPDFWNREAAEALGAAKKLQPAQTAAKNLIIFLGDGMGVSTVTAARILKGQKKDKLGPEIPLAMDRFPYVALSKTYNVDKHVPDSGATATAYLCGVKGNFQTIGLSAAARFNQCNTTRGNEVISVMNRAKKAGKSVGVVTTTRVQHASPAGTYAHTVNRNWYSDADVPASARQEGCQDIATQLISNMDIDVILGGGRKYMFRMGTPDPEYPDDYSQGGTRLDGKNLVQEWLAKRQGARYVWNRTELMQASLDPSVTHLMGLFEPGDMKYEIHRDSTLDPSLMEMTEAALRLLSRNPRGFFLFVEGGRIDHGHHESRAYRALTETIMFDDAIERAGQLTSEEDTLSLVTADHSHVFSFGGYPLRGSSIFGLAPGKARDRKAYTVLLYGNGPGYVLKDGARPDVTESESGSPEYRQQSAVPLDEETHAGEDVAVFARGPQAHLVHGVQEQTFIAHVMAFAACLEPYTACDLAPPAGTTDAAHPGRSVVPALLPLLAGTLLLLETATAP
S1P2 ag: activates the human S1P2 receptor | O95136 | S1P2-expressing cell line, agonist reporter read-out | activation, % at 4.5 µM | actives 0.46% (n = 97,000); in the data active means activation above about 16%;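 further: 0% = vehicle low control and 100% = maximal reference agonist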
An asterisk follows results filed as active; . = no result given. An excerpt weighted towards active compounds, which were near 2% of everything screened.

SMILES	GALR2 ag	S1P2 antag	GALR2 antag	PLAP act	S1P2 ag
O=C(NNC(=O)C1CC(c2cccnc2)=NO1)Nc1cccc(F)c1 (configuration not stated)	-1	-1	1	1.9	-4
COc1ccc(NS(=O)(=O)c2cc([N+](=O)[O-])ccc2N/N=C\c2c(C)[nH]c3ccccc23)cc1	-2	-6	9	1	-4
COc1cc(-c2nnc(COC(=O)CSc3cc(C)c4ccccc4n3)o2)cc(OC)c1OC	-1	-17	4	1.2	0
c1ccc(C2=Nn3c(nnc3-c3n[nH]c4c3CCC4)SC2)cc1	-2	2	-5	1.4	-11
CSc1ccccc1NC(=O)CN(C1CCCCC1)S(C)(=O)=O	0	-5	8	2*	-4
CC(C)n1c(O)c(N=NC(=O)Cn2ccc(C(F)(F)F)n2)c2ccccc21	1	.	-14	.	.
CC(C)Nc1nc(NC(C)C)nc(SCCOC(=O)Nc2ccc(Cl)cc2Cl)n1	0	.	-4	.	.
Cc1csc(NC(=O)c2nc3nc(C)cc(C)n3n2)n1	-2	-2	-3	2.1*	-3
O=C(NCCCCNC(=O)c1cccnc1)c1cccnc1	0	2	3	1	-2
CC1CCCN(c2ccc([N+](=O)[O-])cc2C(=O)c2ccccc2)C1 (configuration not stated)	2	.	8	.	.
COc1ccccc1NC(=O)N(CCN(C)C)Cc1cc2cc(C)ccc2[nH]c1=O	-1	-4	7	2*	-11
CCC(C)(C)n1nnnc1CN1CCC(c2nc3ccc(C)cc3[nH]2)CC1	-3	22	-9	2.3*	-10
COc1ccccc1NC(=O)CSc1ncnc2c1oc1ccccc12	-1	-25	14	0.9	24*
CC(C)CNC(=O)c1ccc(COc2ccc(Cl)cc2Cl)o1	-1	7	-6	1	-6
Cc1cccnc1NCc1ccc(O)c2ncccc12	-1	9	15	2.6*	-2
O=C(CSc1nc2ccccc2s1)N1c2ccccc2Sc2ccc(Cl)cc21	-2	0	1	0.9	-1
Cc1cc(C)n(CC(O)Cn2c3ccccc3c3ccccc32)n1 (configuration not stated)	-1	-11	8	1.1	-4
Cc1ccc2nc(/C(C#N)=C\c3ccc([N+](=O)[O-])o3)[nH]c2c1	-2	32	22	1	-7
COc1ccccc1CCNCc1ccc(OC)c(OCc2ccccc2)c1	-1	48*	18	1.5	-5
Cc1cc(SCC#N)n2nc(C)c(-c3ccc(Cl)cc3)c2n1	0	-35	-2	0.8	39*
Clc1cccc(Cl)c1Cn1cnc2c(N3CCCCCC3)ncnc21	1	-31	2	1	10
ON1C(c2ccccc2C(F)(F)F)N(O)[C@H]2CCCC[C@H]21 (some centres not stated)	-1	3	-5	1.2	-1
C=CCn1c(SCc2nc3ccccc3[nH]2)nnc1-c1ccccn1	1	-4	6	2*	5
N#C/C(=C\c1cn[nH]c1-c1ccc(Cl)cc1)C(=O)NCc1ccccc1	0	-13	-2	2.1*	-6
Cc1cccc(NC(=S)N/N=C/c2c[nH]c3ccccc23)c1	-1	.	2	.	.
SMILES	GALR2 ag	S1P2 antag	GALR2 antag	PLAP act	S1P2 ag
COc1ccc(C(=O)OCCNC(=O)c2c(Cl)nc3ccccn23)cc1	-1	-28	-7	1.1	21*
CN(C)Cc1nc2c(c(=O)[nH]1)C(C)(C)Cc1ccccc1-2	-1	-7	-9	2.3*	1
O=C(Nc1ccc(-c2nc3ncccc3o2)cc1)c1ccc(Br)o1	3	54*	-14	.	-1
COc1cc2c(C(=O)Nc3ccc4c(c3)OCO4)cn(CC(C)C)c(=O)c2cc1OC	-2	-30	13	2.4*	9
C=CCn1c(=N)c(C(=O)NCCCOC)cc2c(=O)n3ccccc3nc21	23*	-33	-3	1	30*
COc1ccc(O)c(-c2[nH]ncc2C(=O)c2ccccc2)c1	-2	16	16	.	-8
O=C(N/N=C\c1cc(Cl)ccc1O)c1ccc(S(=O)(=O)N2CCCCC2)cc1	6.9*	.	15	.	.
Cc1cc(C)c2ccc(NN)nc2c1O	-2	-2	-3	2*	-7
CCCc1[nH]nc2c1C(c1ccc(OC)c(Cn3nnc4ccccc43)c1)C(C#N)=C(N)O2 (configuration not stated)	-1	-4	0	1.5	-5
Cc1nn(Cc2ccccc2Cl)c(C)c1NC(=O)CCCn1nc([N+](=O)[O-])c(Cl)c1C	-1	.	3	.	.
Cc1cc(C)nc(Nc2ncc(O)n2-c2ccc(C)c(C)c2)n1	-2	-3	3	2.6*	-4
COc1ccc(CCN2CC(C#N)=C3c4cc(OC)c(OC)cc4CCN3C2)cc1OC	-1	-37	-3	1.4	24*
COc1cc2c(cc1OC)C(Nc1ccccc1)=NC(C)(C)C2	-1	.	4	.	.
COc1cc(S(=O)(=O)N2CCN=C2c2ccccc2)ccc1F	-2	2	2	1	27*
O=c1ccn(-c2cccc(C(F)(F)F)c2)nc1-c1ccn(-c2cccc(Cl)c2)n1	-1	-24	-3	1.2	28*
CCCN(CCC)S(=O)(=O)c1ccc(C(=O)Nc2nnc(-c3cc(OC)cc(OC)c3)o2)cc1	0	19	-3	2*	-3
CCN(CC)CCCN1CC(O)=C(c2nc3ccccc3s2)C1=N	-1	18	-6	2.2*	-3
Cc1nc2cc3nc(C)sc3cc2s1	0	.	2	0.9	.
Cc1ccc(CN2C(=O)CCC2C(=O)NCc2cccnc2)cc1 (configuration not stated)	-2	6	7	0.9	-7
CCNc1nc(NCC)n2c(SCc3nc4ccccc4c(=O)[nH]3)nnc2n1	-1	-49	4	1.1	43*
CCSc1nnc([C@H](Cc2ccccc2)NC(=O)OC(C)(C)C)o1	0	-3	-3	0.7	-4
Cc1ccc(-c2cc(C(F)F)nc(NCc3cccs3)n2)cc1	0	.	-2	.	.
CCN(CC)c1ccc2c(Cl)c(Br)c(=O)oc2c1	0	103*	76*	1	-18
CC1=NNC(=O)C1C(c1ccccc1)C(C#N)C#N (configuration not stated)	-3	9	3	2.2*	-3
O=C(OCc1csc(Nc2ccccc2)n1)c1ccc(Cl)cc1	0	.	1	.	.
Clc1ccc(C2=Nn3c(nnc3-c3n[nH]c4c3CCC4)SC2)cc1Cl	5.2*	-15	-12	.	-4
CCOc1ccc(NC(=O)N(CCC(C)C)C2CCN(C(C)=O)CC2)cc1	0	31	-8	2*	0
Cc1ccccc1-n1c(=O)c(C#N)cc2c(=O)n3ccccc3nc21	74*	-104	-56	1	63*
